Laboratory results: PubChem BioAssay (Tox21)
Records with an inconclusive call do not appear. The source made the active and inactive calls. Unless noted, calls follow the shape of the dose curve; as a rule, active = well fitted curve in the direction sought with a large enough effect in the repeat runs; inconclusive = weak or mixed curves; inactive = no such curve, though single readings can be large; an effect the other way counts as inactive or inconclusive.

Tests used:
[1] = qHTS assay to identify small molecule agonists of the peroxisome proliferator-activated receptor delta (PPARd) signaling pathway - cell viability counter screen (AID 743211); also: nearly all actives have a fitted effect of over 55% in size
Outline: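 PPARd-bla HEK293H cells (UAS-beta-lactamase reporter) were treated with compounds for 17 h at 37 C. Viability was then read in the same wells by CellTiter-Glo luminescence after 30 min at room temperature.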

[2] = molecular target: Peroxisome proliferator-activated receptor delta (Homo sapiens) (UniProt Q03181); experiment: qHTS assay to identify small molecule agonists of the peroxisome proliferator-activated receptor delta (PPARd) signaling pathway (AID 743212; calls by dose curve)
Outline: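 HEK293H UAS-bla reporter cells, human PPARd system; compounds delivered in DMSO after 5 h plating, then at 37 C. Beta-lactamase FRET read, 2 h RT substrate step.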

[3] = qHTS assay to identify small molecule antagonists of the peroxisome proliferator-activated receptor delta (PPARd) signaling pathway - cell viability counter screen (AID 743213); also: nearly all actives have a fitted effect of over 50% in size
Outline: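 Luminescence from CellTiter-Glo, added after the bla read and incubated 30 min at room temperature, gives viability of HEK293H PPARd-bla cells exposed to compounds for 17 h at 37 C with 300 nM L165041.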

[4] = molecular target: Peroxisome proliferator-activated receptor delta (Homo sapiens) (UniProt Q03181); experiment: qHTS assay to identify small molecule antagonists of the peroxisome proliferator-activated receptor delta (PPARd) signaling pathway (AID 743215; active = well fitted inhibition curve with a large enough effect in the signal ratio in the repeat runs, not every such curve was filed as active; the % refers to the signal ratio;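 also: cells stimulated with agonist L165041 at 300 nM final during compound exposure; series mostly up to about 62 µM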)
Outline: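 PPARd UAS-bla HEK293H cells were pre-incubated 5 h at 37 C, then given test compounds in DMSO plus agonist L165041 (300 nM final). After 17 h at 37 C, beta-lactamase FRET substrate was added; fluorescence read after 2 h at room temperature.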

[5] = qHTS assay to identify small molecule agonists of the farnesoid-X-receptor (FXR) signaling pathway - cell viability counter screen (AID 743218); also: nearly all actives have a fitted effect of over 45% in size
Outline: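 FXR-UAS-bla HEK 293T cells, plated 5 h at 37 C, were exposed to compounds for 16 h at 37 C. CellTiter-Glo was then added to the same wells as the bla readout; luminescence read after 30 min at room temperature.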

[6] = molecular target: Bile acid receptor (Homo sapiens) (UniProt Q96RI1); experiment: qHTS assay to identify small molecule agonists of the farnesoid-X-receptor (FXR) signaling pathway (AID 743220; active = well fitted activation curve with a large enough effect in the signal ratio in the repeat runs, not every such curve was filed as active; the % refers to the signal ratio)
Outline: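 Beta-lactamase reporter under UAS control in GeneBLAzer FXR HEK 293T cells (5000/well) measured with LiveBLAzer FRET substrate after 2 h at room temperature. Compound exposure lasted 16 h at 37C.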

[7] = qHTS assay to identify small molecule antagonists of the farnesoid-X-receptor (FXR) signaling pathway - cell viability counter screen (AID 743221; active = well fitted cell-killing curve with a large enough effect in the repeat runs, not every such curve was filed as active; also: nearly all actives have a fitted effect of over 50% in size)
Outline: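 FXR-UAS-bla HEK 293T cells were treated with test compounds plus chenodeoxycholic acid (50 uM final) for 16 h at 37 C. Cell viability in the same wells was then read as CellTiter-Glo luminescence after 30 min at room temperature.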

[8] = molecular target: Vitamin D3 receptor (Homo sapiens) (UniProt P11473); experiment: qHTS assay to identify small molecule agonists of the vitamin D receptor (VDR) signaling pathway (AID 743222; calls by dose curve)
Outline: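 VDR-bla cells were plated 4 h at 37C/5% CO2, then exposed to compounds in DMSO for 16 h. After LiveBLAzer B/G FRET substrate addition and 2 h at room temperature, beta-lactamase reporter fluorescence was read.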

[9] = molecular target: Bile acid receptor (Homo sapiens) (UniProt Q96RI1); experiment: qHTS assay to identify small molecule antagonists of the farnesoid-X-receptor (FXR) signaling pathway (AID 743217; active = well fitted inhibition curve with a large enough effect in the signal ratio in the repeat runs, not every such curve was filed as active; the % refers to the signal ratio)
Outline: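 FXR-UAS-bla HEK 293T cells pre-incubated 5 h at 37 °C, then exposed to compounds with chenodeoxycholic acid (50 uM final) for 16 h at 37 °C. Beta-lactamase reporter read by LiveBLAzer B/G FRET substrate fluorescence after 2 h at room temperature.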

[10] = molecular target: Vitamin D3 receptor (Homo sapiens) (UniProt P11473); experiment: qHTS assay to identify small molecule antagonists of the vitamin D receptor (VDR) signaling pathway (AID 743223; active = well fitted inhibition curve with a large enough effect in the signal ratio in the repeat runs, not every such curve was filed as active; the % refers to the signal ratio)
Outline: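 VDR-bla cells were plated, incubated 4 h at 37C, then given compound and 1alpha,25-dihydroxyvitamin D3 (3 nM final). After 16 h at 37C, LiveBLAzer B/G FRET substrate was added for 2 h at room temperature and fluorescence read.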

Measured: Potency

Chain of Peroxisome proliferator-activated receptor delta (Homo sapiens) (Q03181 whole entry, looked up): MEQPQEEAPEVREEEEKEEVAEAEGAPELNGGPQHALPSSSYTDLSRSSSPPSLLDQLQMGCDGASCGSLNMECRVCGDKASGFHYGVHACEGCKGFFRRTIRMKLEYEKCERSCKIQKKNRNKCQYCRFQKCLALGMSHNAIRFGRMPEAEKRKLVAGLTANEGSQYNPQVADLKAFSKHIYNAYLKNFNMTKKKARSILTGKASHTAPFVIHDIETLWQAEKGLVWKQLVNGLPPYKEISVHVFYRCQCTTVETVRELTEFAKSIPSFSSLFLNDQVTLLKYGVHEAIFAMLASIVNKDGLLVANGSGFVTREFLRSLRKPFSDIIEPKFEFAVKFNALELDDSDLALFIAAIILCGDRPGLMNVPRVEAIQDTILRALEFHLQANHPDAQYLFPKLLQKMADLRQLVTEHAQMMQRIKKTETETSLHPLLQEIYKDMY
Chain of Vitamin D3 receptor (Homo sapiens) (P11473 whole entry, looked up): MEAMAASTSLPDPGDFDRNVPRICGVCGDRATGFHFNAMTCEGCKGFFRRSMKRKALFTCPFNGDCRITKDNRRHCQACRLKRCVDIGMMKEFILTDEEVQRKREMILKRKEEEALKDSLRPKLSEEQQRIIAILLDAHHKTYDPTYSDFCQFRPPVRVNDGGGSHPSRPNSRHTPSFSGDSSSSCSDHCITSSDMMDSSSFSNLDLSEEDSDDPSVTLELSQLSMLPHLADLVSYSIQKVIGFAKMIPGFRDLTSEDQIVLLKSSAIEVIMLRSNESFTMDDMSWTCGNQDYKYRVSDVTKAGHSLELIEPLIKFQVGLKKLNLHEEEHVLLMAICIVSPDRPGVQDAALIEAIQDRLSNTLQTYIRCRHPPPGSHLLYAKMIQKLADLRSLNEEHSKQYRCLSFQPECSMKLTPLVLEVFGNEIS
Chain of Bile acid receptor (Homo sapiens) (Q96RI1 whole entry, looked up): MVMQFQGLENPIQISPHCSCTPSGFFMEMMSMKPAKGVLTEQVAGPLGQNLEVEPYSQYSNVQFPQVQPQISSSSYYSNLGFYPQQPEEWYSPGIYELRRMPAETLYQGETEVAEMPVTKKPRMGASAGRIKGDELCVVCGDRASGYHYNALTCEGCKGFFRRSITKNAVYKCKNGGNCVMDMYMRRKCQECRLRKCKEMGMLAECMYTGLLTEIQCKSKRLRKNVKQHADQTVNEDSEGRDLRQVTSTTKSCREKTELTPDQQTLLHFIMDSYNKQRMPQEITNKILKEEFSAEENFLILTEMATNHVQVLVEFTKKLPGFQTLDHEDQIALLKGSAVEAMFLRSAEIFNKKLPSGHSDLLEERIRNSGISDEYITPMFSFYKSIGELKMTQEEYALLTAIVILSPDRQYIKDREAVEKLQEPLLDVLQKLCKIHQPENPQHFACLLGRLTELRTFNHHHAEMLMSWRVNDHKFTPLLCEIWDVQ

CC1(C)SC(C)(C)SC(C)(C)S1
not listed: [9] | [10]
inactive: all other assays above

NS(=O)(=O)c1cc2c(cc1Cl)NC(CSCc1ccccc1)=NS2(=O)=O
not listed: [6]
inactive: all other assays above

COC(=O)C1=C(C)NC(C)=C(C(=O)OCC(C)=O)C1c1ccccc1[N+](=O)[O-] (configuration not stated)
inactive: all assays above

O=[N+]([O-])c1ccc(Oc2ccc([N+](=O)[O-])cc2)cc1
not listed: [5]
inactive: all other assays above

O=C(O)c1ccccc1-c1ccc(C(F)(F)F)cc1
not listed: [10]
inactive: all other assays above

CCCC(C)CO (configuration not stated)
not listed: [8] | [9] | [10]
inactive: all other assays above

CCCCCCOC(=O)c1ccccc1O
not listed: [7]
inactive: all other assays above

Cc1ccccc1Br
inactive: all assays above

NC(=O)Nc1nc2ccccc2[nH]1
not listed: [9]
inactive: all other assays above

C=C(C)C(=O)NCCC[N+](C)(C)C
inactive: all assays above

C=CC(=O)N1CCOCC1
not listed: [10]
inactive: all other assays above

NC(=O)c1ncn([C@@H]2O[C@H](CO)[C@@H](O)[C@H]2O)c1O
not listed: [8] | [9] | [10]
inactive: all other assays above

CCC(C)(C)C1CCC(OC)CC1 (configuration not stated)
inactive: all assays above

CC(C)CCOC(=O)CC(C)C
not listed: [10]
inactive: all other assays above

O=C(O)c1ccccc1S
not listed: [10]
inactive: all other assays above

NC(=O)c1c(Cl)cccc1Cl
not listed: [9]
inactive: all other assays above

CN(C)CCn1nnnc1SCC1=C(C(=O)O)N2C(=O)[C@@H](NC(=O)Cc3csc(N)n3)[C@H]2SC1
inactive: all assays above

NC(N)=NS(=O)(=O)c1ccc(N)cc1
not listed: [8] | [10]
inactive: all other assays above

CC1(C)OC(=O)Nc2ccc(Br)cc21
not listed: [9]
inactive: all other assays above

Cn1ccc2cc3c(cc21)CCN3C(=O)Nc1cccnc1
not listed: [7] | [8]
inactive: all other assays above

O=[N+]([O-])c1ccc(CCO)cc1
inactive: all assays above

N#CCc1ccccc1[N+](=O)[O-]
inactive: all assays above

NS(=O)(=O)c1cc(C2(O)NC(=O)c3ccccc32)ccc1Cl (configuration not stated)
not listed: [5]
inactive: all other assays above

CC(C)COC(=O)C(C)C
inactive: all assays above

C1COCCO1
inactive: all assays above

COC(C(=O)O)c1ccccc1 (configuration not stated)
inactive: all assays above
